This note sets out measurements from PubChem BioAssay (NCI).

Common to all, as to assay: NCI-60 one-dose screen, 48 h (100 = growth as untreated, 0 = no growth, -100 = all killed)
One assay concerns NCI-H226 lung. The settings on record: 10 µM.
The subject of the next assay is NCI-H322M lung. To be noted: 10 µM.
In a further assay the test system is HOP-62 NSCLC. The settings on record: 10 µM.
In the next assay the test system is NCI-H460 lung. To be noted: 10 µM.
A further assay deals with NCI-H522 lung. To be noted: 10 µM.
In the next assay the test system is COLO 205 colon. To be noted: 10 µM.
A further assay deals with DU-145 prostate. To be noted: 10 µM.
A further assay concerns SF-268 CNS. The settings on record: 10 µM.
The next assay deals with SF-295 CNS. To be noted: 10 µM.
The subject of the next assay is SF-539 CNS. To be noted: 10 µM.
The subject of the next assay is UACC-257 melanoma. The settings on record: 10 µM.
Another assay has as its system M14 melanoma. The settings on record: 10 µM.
A further assay relates to HCT-15 colon. To be noted: 10 µM.
A further assay has as its system HT29 colon. The settings on record: 10 µM.
The subject of the next assay is SNB-19 CNS. The settings on record: 10 µM.
Another assay relates to U251 CNS. To be noted: 10 µM.
Another assay has as its system SK-MEL-5 melanoma. To be noted: 10 µM.
The subject of another assay is UACC-62 melanoma. The settings on record: 10 µM.
For a further assay, the system named is SK-MEL-2 melanoma. To be noted: 10 µM.
For a further assay, the system named is HL-60(TB) leukemia. The settings on record: 10 µM unless noted.

The panel holds about 83,000 compounds, 20% with a hit somewhere; the sample as a whole holds those more often.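 For each line, cells grew in 96-well plates with the test compound present at a single concentration for 48 hours.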 Values without a mark were called inactive. Activity calls are given as the source filed them. How the source made its calls: active means growth percent below 10; inactive means the rest.

Consider `COc1cc(OC)c(S(=O)(=O)N(CCCl)CCCl)cc1C(=O)/C=C/c1cc(OC)c(OC)c(OC)c1`, for which the growth in the assay with NCI-H226 lung is 7.87% (active); with NCI-H322M lung, 12.9%; in the assay with HOP-62 NSCLC it was -5.79% (active); in the assay on NCI-H460 lung, 1.08% (active); in the assay with NCI-H522 lung, -69.1% (active); in the assay on COLO 205 colon, -89.8% (active). In addition, the growth in the assay with DU-145 prostate is -30.3% (active); with SF-268 CNS, 2.74% (active); in the assay with SF-295 CNS it was 0.899% (active); in the assay with SF-539 CNS, -74.1% (active); in the assay with UACC-257 melanoma it was -60% (active); in the assay with M14 melanoma it was -59.4% (active). Further, the growth was -25.1% (active) with HCT-15 colon; -58.7% (active) in the assay with HT29 colon; -38.6% (active) in the assay with SNB-19 CNS; -79.6% (active) in the assay on U251 CNS; -71.3% (active) with SK-MEL-5 melanoma; -33.9% (active) in the assay with UACC-62 melanoma. In addition, the growth in the assay with SK-MEL-2 melanoma is -94.5% (active); in the assay with HL-60(TB) leukemia, -25.8% (active).
On to `N#C[Se]CC(=O)Nc1cccc(C(F)(F)F)c1`, for which the growth in the assay with NCI-H226 lung was -37.7% (active); in the assay on NCI-H322M lung, -19.6% (active); in the assay on HOP-62 NSCLC it was -57.6% (active); in the assay on NCI-H460 lung, -9.31% (active); with NCI-H522 lung, -70.2% (active); with COLO 205 colon, -1.16% (active). For the same compound, the growth in the assay on DU-145 prostate was -13% (active); with SF-268 CNS it was 2.88% (active); with SF-295 CNS, -72.7% (active); in the assay on SF-539 CNS, -91% (active); in the assay on UACC-257 melanoma, -33.3% (active); in the assay with M14 melanoma it was -42.7% (active). For the same compound, the growth in the assay on HCT-15 colon was -84.8% (active); in the assay on HT29 colon, -31.9% (active); in the assay with SNB-19 CNS it was -88.1% (active); in the assay with U251 CNS it was -48.4% (active); in the assay on SK-MEL-5 melanoma it was -73.4% (active); in the assay with UACC-62 melanoma it was -77.4% (active). Further, the growth in the assay on SK-MEL-2 melanoma was -31.1% (active).
Consider `O=C(/C=C/c1ccco1)c1nc2ccccc2n1Cc1ccc(Br)cc1`, for which the growth was 48.2% with NCI-H226 lung; 62.2% with NCI-H322M lung; 57% with HOP-62 NSCLC; 32.4% in the assay with NCI-H460 lung; 4.59% (active) with NCI-H522 lung; 69.7% in the assay with COLO 205 colon. The growth is 28.1% with DU-145 prostate; 45.4% in the assay on SF-268 CNS; 53.5% in the assay on SF-295 CNS; 26.7% in the assay with SF-539 CNS; 36.9% in the assay with UACC-257 melanoma; 26.2% in the assay with M14 melanoma. Besides, the growth with HCT-15 colon is 9.97% (active); in the assay on HT29 colon it was 29.3%; in the assay with SNB-19 CNS, 54.4%; in the assay on U251 CNS, 18.2%; with SK-MEL-5 melanoma it was 57.5%; in the assay on UACC-62 melanoma, 28.7%. In addition, the growth in the assay with SK-MEL-2 melanoma was 46.2%; in the assay with HL-60(TB) leukemia, 16%.
`O=C(/C=C/c1ccc(Cl)cc1)c1nc2ccccc2n1Cc1ccc(F)cc1`: the growth was 36.6% with NCI-H226 lung; 53.5% with NCI-H322M lung; 17.7% in the assay on HOP-62 NSCLC; 26.8% with NCI-H460 lung; 34.9% in the assay on NCI-H522 lung; 71.9% in the assay on COLO 205 colon. Besides, the growth with DU-145 prostate is 37.6%; with SF-268 CNS it was 39.9%; in the assay with SF-295 CNS, 50.7%; in the assay on SF-539 CNS it was -41.7% (active); with UACC-257 melanoma, 51.4%; with M14 melanoma, 16.1%. Besides, the growth was -1.45% (active) in the assay on HCT-15 colon; 5.22% (active) with HT29 colon; 25% in the assay with SNB-19 CNS; -62.8% (active) in the assay on U251 CNS; 69% in the assay on SK-MEL-5 melanoma; 23.5% with UACC-62 melanoma. Moreover, the growth is 68.3% with SK-MEL-2 melanoma and -2.58% (active) in the assay on HL-60(TB) leukemia.
With `CC(=O)Oc1ccccc1C(=O)[Se]C(=NC(C)C)NC(C)C`, the growth in the assay on NCI-H226 lung was -67.2% (active); with NCI-H322M lung, -82.6% (active); with HOP-62 NSCLC, -70.9% (active); in the assay on NCI-H460 lung, -70.2% (active); with NCI-H522 lung, -97% (active); with COLO 205 colon it was -69% (active). The growth with DU-145 prostate is -92.6% (active); in the assay on SF-268 CNS it was -30.9% (active); in the assay with SF-295 CNS, -79% (active); in the assay on SF-539 CNS, -98% (active); with UACC-257 melanoma it was -95.1% (active); in the assay on M14 melanoma it was -92.7% (active). Moreover, the growth in the assay on HCT-15 colon was -45.6% (active); with HT29 colon it was -57% (active); in the assay with SNB-19 CNS, -88.5% (active); in the assay with U251 CNS, -87.8% (active); in the assay on SK-MEL-5 melanoma, -84.4% (active); with UACC-62 melanoma, -44.2% (active). For the same compound, the growth was -79.4% (active) with SK-MEL-2 melanoma and -41.3% (active) in the assay with HL-60(TB) leukemia.
Take `O=C(/C=C/c1ccc(F)cc1)c1nc2ccccc2n1Cc1ccc(Br)cc1`: the growth in the assay with NCI-H226 lung is -66.2% (active); in the assay with NCI-H322M lung, -24.8% (active); in the assay on HOP-62 NSCLC, -68.6% (active); in the assay with NCI-H460 lung it was -59.4% (active); in the assay with NCI-H522 lung it was -64% (active); in the assay on COLO 205 colon it was -82.4% (active). Moreover, the growth with DU-145 prostate was -42.2% (active); with SF-268 CNS, -4.4% (active); with SF-295 CNS, -87.5% (active); with SF-539 CNS it was -92.5% (active); in the assay with UACC-257 melanoma, -17.4% (active); in the assay on M14 melanoma, -57.7% (active). In addition, the growth in the assay on HCT-15 colon was -73.9% (active); in the assay on HT29 colon, -33.2% (active); in the assay with SNB-19 CNS, -63.7% (active); in the assay with U251 CNS it was -91.8% (active); in the assay on SK-MEL-5 melanoma it was -76.2% (active); with UACC-62 melanoma it was -84% (active). For the same compound, the values for the growth in the assay on SK-MEL-2 melanoma and in the assay on HL-60(TB) leukemia were -61.3% (active) and -21.8% (active), respectively.
Consider `C=CC[Se]C(=O)c1ccc(C(=O)[Se]CC=C)s1`, for which the growth is -40.1% (active) in the assay with NCI-H226 lung; -63.7% (active) in the assay on NCI-H322M lung; -70.9% (active) with HOP-62 NSCLC; -53.2% (active) in the assay with NCI-H460 lung; -95.5% (active) with NCI-H522 lung; -64.7% (active) with COLO 205 colon. The growth in the assay on DU-145 prostate was -92.8% (active); in the assay on SF-268 CNS, -39.4% (active); in the assay with SF-295 CNS it was -52.5% (active); in the assay with SF-539 CNS, -97% (active); with UACC-257 melanoma it was -78.4% (active); in the assay on M14 melanoma, -90% (active). Moreover, the growth was -42.5% (active) in the assay with HCT-15 colon; -7.14% (active) with HT29 colon; -73.1% (active) with SNB-19 CNS; -86.2% (active) in the assay on U251 CNS; -70.8% (active) in the assay on SK-MEL-5 melanoma; -22.8% (active) with UACC-62 melanoma. Also, the growth is -65.6% (active) in the assay with SK-MEL-2 melanoma and -31.6% (active) in the assay with HL-60(TB) leukemia.
Take `COc1ccc2cc([C@H](C)C(=O)[Se]CCC#N)ccc2c1`: the growth in the assay with NCI-H226 lung is -49.9% (active); in the assay with NCI-H322M lung it was -21.6% (active); in the assay on HOP-62 NSCLC, -81.2% (active); in the assay on NCI-H460 lung, -27.2% (active); with NCI-H522 lung, -95.6% (active); in the assay with COLO 205 colon it was -71% (active). Besides, the growth in the assay with DU-145 prostate is -76.4% (active); in the assay with SF-268 CNS, -45.8% (active); in the assay on SF-295 CNS it was -70.3% (active); in the assay on SF-539 CNS it was -67.3% (active); in the assay with UACC-257 melanoma, -76.9% (active); in the assay on M14 melanoma, -63.9% (active). Besides, the growth in the assay on HCT-15 colon was -31.7% (active); with HT29 colon it was -49.3% (active); in the assay with SNB-19 CNS, -68.7% (active); in the assay with U251 CNS it was -95.3% (active); in the assay on SK-MEL-5 melanoma, -70.4% (active); in the assay on UACC-62 melanoma, -67.7% (active). Further, the values for the growth in the assay on SK-MEL-2 melanoma and with HL-60(TB) leukemia were -42.1% (active) and -42.5% (active), respectively.
